Inconclusive results are not listed. The source made the active and inactive calls. The call rests on the fitted dose curve; in most records, active means well fitted cell-killing curve with a large enough effect; inconclusive means small, poorly fitted or top-dose-only effect, or effect the other way; inactive means no such curve, though single readings can be large or run the other way.
Test: Quantitative High-Throughput drug screen in 47 multiple myeloma cell lines against the NCATS MIPE library collection: U266_ATCC cell viability assay (AID 1919864); further: nearly all actives have a fitted effect of over 35% in size
Settings: U266 myeloma viability, CellTiter-Glo ATP luminescence, 48 h; series mostly up to 45.8 µM
Summary of the method: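 Plated at 500 cells per well, myeloma lines received MIPE 4.0 compounds by pin tool. Following 48 h culture at 37 °C, CellTiter-Glo luminescence gave viability relative to DMSO and media-only controls.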
Potency means the concentration at half of the fitted maximal effect.

SMILES | Potency
CC[C@H](CC#N)OC(=O)N[C@@H](C)c1cccc(NC(=O)Nc2ccc(-c3cnco3)c(OC)c2)c1 | 1.48 µM (active)
Cc1ccccc1C(=O)c1ccc(Nc2ccc(Br)cc2N)cc1Cl | 11.8 µM (active)
CCN1CCC(n2cc(CNc3cc(Cl)c4ncc(C#N)c(Nc5ccc(F)c(Cl)c5)c4c3)nn2)CC1 | 20.9 µM (active)
COc1ccc(-c2ccc3ncc4c(c3c2)n(-c2ccc(N3CCNCC3)c(C(F)(F)F)c2)c(=O)n4C)cn1 | 0.118 µM (active)
COc1cc(N2CCN(C)CC2)ccc1Nc1nc(N)c(C(=O)c2c(Cl)cccc2Cl)s1 | 18.7 µM (active)
Nc1ncnc2c1ncn2[C@@H]1O[C@H](CO)[C@@H](O)[C@@H]1O | 7.43 µM (active)
COc1ccc(CCN(C)CCCOc2ccc(S(=O)(=O)c3[nH]c4ccccc4c3C(C)C)cc2)cc1OC | 18.7 µM (active)
N#Cc1ccc(Oc2ccc3c(c2)COB3O)cc1 | inactive
CC(C)(O)CC(=O)NCCn1ccc2ncnc(Nc3ccc(Oc4cccc(C(F)(F)F)c4)c(Cl)c3)c21 | 16.6 µM (active)
c1cc(OCCN2CCCCC2)cc(-c2n[nH]c3ccc(-c4ncn[nH]4)cc23)c1 | 18.7 µM (active)
CN[C@@H]1CN(c2ccc3c(=O)c(C(=O)O)cn(-c4nccs4)c3n2)C[C@@H]1OC | 8.12 µM (active)
CNc1nc(Nc2ccc(C(=O)N3CCOCC3)cc2OC)ncc1Cl | inactive
O=C(C=Cc1ccc(O)cc1)c1ccc(O)cc1O | 23.5 µM (active)
COc1ccc2c(c1)CC[C@H]1[C@@H]2CC[C@]2(C)[C@@H](NCCCCCCN3C(=O)C=CC3=O)CC[C@H]12 | 20.9 µM (active)
O=C(O)Cc1cccc(OCCCN(Cc2cccc(C(F)(F)F)c2Cl)CC(c2ccccc2)c2ccccc2)c1 | inactive
Nc1ccc(-c2ccc3ncc4ccc(=O)n(-c5cccc(C(F)(F)F)c5)c4c3c2)cn1 | 0.372 µM (active)
CO[C@H]1O[C@@H]2O[C@@]3(C)CC[C@@H]4[C@@H](C)CC[C@@H]([C@H]1C)[C@@]24OO3 | inactive
C[C@@H](N)c1ccc(C(=O)Nc2ccnc3[nH]ccc23)cc1 | 16.6 µM (active)
CC(=O)OCC(=O)[C@@]1(O)CC[C@H]2[C@@H]3CCC4=CC(=O)C=C[C@]4(C)[C@@H]3[C@@H](O)C[C@@]21C | inactive
NC(=O)c1noc([C@H](CCCC2CCCCC2)CC(=O)NO)n1 | 20.9 µM (active)

Reference: PubChem BioAssay (NCATS)
